Measurements published in PubChem BioAssay (Tox21).
Inconclusive results are not listed. Where a call stands in place of a potency, no number is given. A number with no mark means an inactive call. Calls of active or inactive are those of the source. Unless noted, calls come from the whole dose curve.

assay: qHTS assay for small molecule agonists of the antioxidant response element (ARE) signaling pathway - cell viability counter screen (AID 743203); conditions: ARE-bla HepG2 viability, CellTiter-Glo luminescence, 16 h; series mostly up to 73.3 µM; viability change, negative = cytotoxic: at the top concentration; note: nearly all actives have a fitted effect of over 55% in size
Procedure, shortened: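 ARE-bla HepG2 cells were plated, rested 5 h at 37C/5% CO2, then exposed to compounds in DMSO for 16 h. Viability was read as CellTiter-Glo luminescence after 30 min at room temperature, in the same wells as the ARE screen.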

| Structure (SMILES) | Potency |
| --- | --- |
| COCC(C)O (stereo unspecified) | inactive |
| O=S(=O)(O)CCS | inactive |
| O=C1O[C@H](CO)[C@@H](O)[C@H](O)[C@H]1O | inactive |
| OC1CCCC1 | inactive |
| CCCCCCCCCCCCOCC1CO1 (stereo unspecified) | inactive |
| O=[N+]([O-])C(CO)(CO)CO | inactive |
| C=C(C)C(=O)OCCCCCCCCCCCC | inactive |
| CCCCCCCCC | inactive |
| OC[C@@H](O)[C@@H](O)[C@H](O)[C@@H](O)CO | inactive |
| NCCc1ccc(O)c(O)c1 | inactive |
| c1ccc2ccccc2c1 | inactive |
| C=C(C)C(=O)OCCC[Si](OC)(OC)OC | inactive |
| NCc1cccc(CN)c1 | inactive |
| CC1CC(OC(=O)c2ccccc2O)CC(C)(C)C1 (stereo unspecified) | inactive |
| CC1(C)CC(N=C=O)CC(C)(CN=C=O)C1 (stereo unspecified) | inactive |
| CCOC(=O)/C=C\C(=O)OCC | inactive |
| CC[Si](OC(C)=O)(OC(C)=O)OC(C)=O | inactive |
| CCCCOCCO | inactive |
| CCOC(=O)[C@H](CCc1ccccc1)N[C@@H](C)C(=O)N1Cc2ccccc2C[C@H]1C(=O)O | inactive |

| Structure (SMILES) | Potency |
| --- | --- |
| Clc1ccc(Cl)c(Cl)c1Cl | inactive |
| COC(=O)c1ccc(C(=O)OC)cc1 | inactive |
| Nc1c(S(=O)(=O)O)cc(Br)c2c1C(=O)c1ccccc1C2=O | inactive |
| NS(=O)(=O)c1cc2c(cc1Cl)NC=NS2(=O)=O | inactive |
| CCCCCCOC(C)=O | inactive |
| OCC1CCCO1 (stereo unspecified) | inactive |
| CCOC(=O)C1OC1c1ccccc1 (stereo unspecified) | inactive |
| CC(C)(N=C=O)c1cccc(C(C)(C)N=C=O)c1 | inactive |
| CCCCOCCOCCOC(=O)CCCCC(=O)OCCOCCOCCCC | inactive |
| CS(=O)(=O)c1ccc([C@@H](O)[C@@H](CO)NC(=O)C(Cl)Cl)cc1 | inactive |
| CCC(C)C=O (stereo unspecified) | inactive |
| COCC(=O)O | inactive |
| CC(C)(CO)COC(=O)C(C)(C)CO | inactive |
| C=C(C)C(=O)OCC(CC)(COC(=O)C(=C)C)COC(=O)C(=C)C | inactive |
| Clc1cc(Cl)c(Cl)cc1Cl | inactive |
| CCCCCCC(C)(C)S | inactive |
| CC1Cc2ccccc2N1NC(=O)c1ccc(Cl)c(S(N)(=O)=O)c1 (stereo unspecified) | inactive |
| CN(C)c1cccc(O)c1 | inactive |
| O=C(Cl)c1c(Cl)c(Cl)c(C(=O)Cl)c(Cl)c1Cl | inactive |

assay: qHTS assay for small molecule activators of the heat shock response signaling pathway - cell viability counter screen (AID 743209; active = well fitted cell-killing curve with a large enough effect in the repeat runs; note: nearly all actives have a fitted effect of over 50% in size; note: potency is the fitted concentration of half-maximal effect); conditions: HSE-bla HeLa viability, CellTiter-Glo luminescence, 5 h; series mostly up to 62.6 µM; activity change, negative = cytotoxicity: at the top concentration
Procedure, shortened: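 HSE-bla HeLa cells plated overnight, then exposed to Tox21 compounds (23 nL in DMSO) for 5 h at 37 C. After the bla reporter read, CellTiter-Glo was added in the same wells and luminescence read after 30 min at room temperature.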

| Structure (SMILES) | Potency |
| --- | --- |
| COCC(C)O (stereo unspecified) | inactive |
| O=S(=O)(O)CCS | inactive |
| O=C1O[C@H](CO)[C@@H](O)[C@H](O)[C@H]1O | inactive |
| OC1CCCC1 | inactive |
| CCCCCCCCCCCCOCC1CO1 (stereo unspecified) | inactive |
| O=[N+]([O-])C(CO)(CO)CO | inactive |
| C=C(C)C(=O)OCCCCCCCCCCCC | inactive |
| CCCCCCCCC | inactive |
| OC[C@@H](O)[C@@H](O)[C@H](O)[C@@H](O)CO | inactive |
| NCCc1ccc(O)c(O)c1 | inactive |
| c1ccc2ccccc2c1 | inactive |
| C=C(C)C(=O)OCCC[Si](OC)(OC)OC | inactive |
| NCc1cccc(CN)c1 | inactive |
| CC1(C)CC(N=C=O)CC(C)(CN=C=O)C1 (stereo unspecified) | inactive |
| CCOC(=O)/C=C\C(=O)OCC | inactive |
| CC[Si](OC(C)=O)(OC(C)=O)OC(C)=O | inactive |
| CCCCOCCO | inactive |
| CCOC(=O)[C@H](CCc1ccccc1)N[C@@H](C)C(=O)N1Cc2ccccc2C[C@H]1C(=O)O | inactive |
| Clc1ccc(Cl)c(Cl)c1Cl | inactive |

| Structure (SMILES) | Potency |
| --- | --- |
| COC(=O)c1ccc(C(=O)OC)cc1 | inactive |
| Nc1c(S(=O)(=O)O)cc(Br)c2c1C(=O)c1ccccc1C2=O | inactive |
| NS(=O)(=O)c1cc2c(cc1Cl)NC=NS2(=O)=O | inactive |
| CCCCCCOC(C)=O | inactive |
| OCC1CCCO1 (stereo unspecified) | inactive |
| CCOC(=O)C1OC1c1ccccc1 (stereo unspecified) | inactive |
| CC(C)(N=C=O)c1cccc(C(C)(C)N=C=O)c1 | inactive |
| CCCCOCCOCCOC(=O)CCCCC(=O)OCCOCCOCCCC | inactive |
| CS(=O)(=O)c1ccc([C@@H](O)[C@@H](CO)NC(=O)C(Cl)Cl)cc1 | inactive |
| CCC(C)C=O (stereo unspecified) | inactive |
| COCC(=O)O | inactive |
| CC(C)(CO)COC(=O)C(C)(C)CO | inactive |
| C=C(C)C(=O)OCC(CC)(COC(=O)C(=C)C)COC(=O)C(=C)C | 12.1 µM (active) |
| Clc1cc(Cl)c(Cl)cc1Cl | inactive |
| CCCCCCC(C)(C)S | inactive |
| CC1Cc2ccccc2N1NC(=O)c1ccc(Cl)c(S(N)(=O)=O)c1 (stereo unspecified) | inactive |
| CN(C)c1cccc(O)c1 | inactive |
| O=C(Cl)c1c(Cl)c(Cl)c(C(=O)Cl)c(Cl)c1Cl | inactive |

assay: qHTS assay for small molecule activators of the heat shock response signaling pathway (AID 743210; active = well fitted activation curve with a large enough effect in the signal ratio in the repeat runs, with a control signal flat, not every such curve was filed as active; the % refers to the signal ratio;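 note: HeLa cells with beta-lactamase reporter driven by heat shock elements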); conditions: HeLa HSE-bla reporter, beta-lactamase ratio, 5 h; series mostly up to 62.6 µM; activation: at the top concentration
Procedure, shortened: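 In HSE-bla HeLa cells, 5 h compound incubation (37 C) precedes addition of LiveBLAzer B/G substrate; after 2.5 h at room temperature, fluorescence intensity indicates reporter induction.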

| Structure (SMILES) | outcome | activation |
| --- | --- | --- |
| O=S(=O)(O)CCS | inactive |  |
| O=C1O[C@H](CO)[C@@H](O)[C@H](O)[C@H]1O | inactive |  |
| OC1CCCC1 | inactive |  |
| CCCCCCCCCCCCOCC1CO1 (stereo unspecified) | inactive |  |
| O=[N+]([O-])C(CO)(CO)CO | inactive |  |
| C=C(C)C(=O)OCCCCCCCCCCCC | inactive |  |
| CCCCCCCCC | inactive |  |
| OC[C@@H](O)[C@@H](O)[C@H](O)[C@@H](O)CO | inactive |  |
| c1ccc2ccccc2c1 | inactive |  |
| C=C(C)C(=O)OCCC[Si](OC)(OC)OC | inactive |  |
| NCc1cccc(CN)c1 | inactive |  |
| CC1(C)CC(N=C=O)CC(C)(CN=C=O)C1 (stereo unspecified) | inactive |  |
| CCOC(=O)/C=C\C(=O)OCC | inactive |  |
| CC[Si](OC(C)=O)(OC(C)=O)OC(C)=O | inactive |  |
| CCCCOCCO | inactive |  |
| CCOC(=O)[C@H](CCc1ccccc1)N[C@@H](C)C(=O)N1Cc2ccccc2C[C@H]1C(=O)O |  | 1.61% [at 81.1 µM] |

| Structure (SMILES) | outcome | activation |
| --- | --- | --- |
| Clc1ccc(Cl)c(Cl)c1Cl | inactive |  |
| Nc1c(S(=O)(=O)O)cc(Br)c2c1C(=O)c1ccccc1C2=O | inactive |  |
| NS(=O)(=O)c1cc2c(cc1Cl)NC=NS2(=O)=O | inactive |  |
| OCC1CCCO1 (stereo unspecified) | inactive |  |
| CCOC(=O)C1OC1c1ccccc1 (stereo unspecified) | inactive |  |
| CC(C)(N=C=O)c1cccc(C(C)(C)N=C=O)c1 | inactive |  |
| CCCCOCCOCCOC(=O)CCCCC(=O)OCCOCCOCCCC | inactive |  |
| CS(=O)(=O)c1ccc([C@@H](O)[C@@H](CO)NC(=O)C(Cl)Cl)cc1 | inactive |  |
| CCC(C)C=O (stereo unspecified) | inactive |  |
| COCC(=O)O | inactive |  |
| CC(C)(CO)COC(=O)C(C)(C)CO | inactive |  |
| Clc1cc(Cl)c(Cl)cc1Cl | inactive |  |
| CCCCCCC(C)(C)S | inactive |  |
| CN(C)c1cccc(O)c1 | inactive |  |
| O=C(Cl)c1c(Cl)c(Cl)c(C(=O)Cl)c(Cl)c1Cl | inactive |  |
